The text below walks through data of ChEMBL document CHEMBL3433997, “St. Jude Leishmania screening dataset” (2016).

What all share (assay type): functional
The target of test [1] is Solute carrier family 2, facilitated glucose transporter member 1 (Homo sapiens) (UniProt P11166). Nature of the test: ST_JUDE_LEISH: Cytotoxicity at 2uM final concentration against transgenic Leishmania Mexicana promastigotes LmGLUT1 that are glucose transport deficient and complemented with the human glucose transporter GLUT1. Activity is measured by DNA content using SYBR green in vitro.
Chain of Solute carrier family 2, facilitated glucose transporter member 1 (Homo sapiens) (P11166 whole entry): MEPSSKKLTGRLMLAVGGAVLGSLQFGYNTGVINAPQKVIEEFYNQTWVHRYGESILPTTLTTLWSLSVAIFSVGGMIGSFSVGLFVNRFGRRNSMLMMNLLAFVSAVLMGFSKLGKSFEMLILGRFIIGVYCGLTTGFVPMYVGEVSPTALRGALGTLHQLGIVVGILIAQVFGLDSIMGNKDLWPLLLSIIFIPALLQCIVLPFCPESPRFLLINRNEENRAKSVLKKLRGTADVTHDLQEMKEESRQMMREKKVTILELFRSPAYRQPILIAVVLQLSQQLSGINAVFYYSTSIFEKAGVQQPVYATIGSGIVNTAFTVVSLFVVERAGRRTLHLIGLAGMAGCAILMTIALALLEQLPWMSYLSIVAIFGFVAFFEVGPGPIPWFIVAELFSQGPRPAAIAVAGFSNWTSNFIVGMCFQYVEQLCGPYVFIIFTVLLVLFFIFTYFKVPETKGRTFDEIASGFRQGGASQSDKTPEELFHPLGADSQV

Test [2] addresses Hexose transporter 1 (Plasmodium falciparum) (UniProt O97467). Nature of the test: ST_JUDE_LEISH: Cytotoxicity at 2uM final concentration against transgenic Leishmania Mexicana promastigotes LmPfHT that are glucose transport deficient and complemented with the Plasmodium falciparum hexose transporter. Activity is measured by DNA content using SYBR green in vitro.
For test [3], the target named is Glucose transporter (Leishmania mexicana) (UniProt O61059). Nature of the test: ST_JUDE_LEISH: Cytotoxicity at 2uM final concentration against transgenic Leishmania Mexicana promastigotes LmGT2 that are glucose transport deficient and complemented with the L. Mexicana glucose transporter 2. Activity is measured by DNA content using SYBR green in vitro.

Where “and” joins values, the source holds several entries; their conditions need not be identical. Equal entries are not always repeated.

Broadly, the inhibition is the relative decrease from the control value, in per cent. As for `O=C(/C=C/c1ccc(Cl)c(Cl)c1)NC1C2CCC1CC(CN1CCC(c3c[nH]c4ccccc34)CC1)C2` (centres undefined), the inhibition came to 3.31% in test [1], 4.24% in test [2] and 2.44% in test [3].
`C#CCN1CCC2=C(C1)c1c(O)cc(C(C)CCCc3ccc(F)cc3)cc1OC2(C)C` (centres undefined): the inhibition in test [1] came to 1.13%; in test [2] it was 0.61%; in test [3], 0.09%.
The corresponding values for `CN1CC=C(c2c[nH]c3ccc(Br)cc23)CC1` are 1.93%, 0.19% and -0.72%.
In the case of `Oc1ccccc1CNCC(O)c1cc(C(F)(F)F)cc(C(F)(F)F)c1` (centres undefined), the values for the inhibition in test [1], in test [2] and in test [3] were 6.65%, 5.51% and 4.91%, respectively.
The corresponding values for `COc1ccc(O)c(CN2CCN(c3cc(C)ccc3C)CC2)c1` are 2.93%, 3% and 2.89%.
In the same order, the values of `CCCCCCCCNCC(O)c1ccc(Cl)c(Cl)c1` (centres undefined) are 2.51%, 3.44% and 1.24%.
In the same order, the values of `CCCN(CCC)CCOC(=O)C(OCC)(c1ccccc1)c1ccccc1` are 1.8%, 0.63% and -0.33%.
Consider `CS(=O)(=O)Nc1ccc2[nH]cc(C3CCN(CC4CCN(C(=O)/C=C/c5ccc(Cl)c(Cl)c5)CC4)CC3)c2c1`, for which the inhibition in test [1] worked out at 4.43%; in test [2], 3.49%; in test [3], 4.09%.
As for `CN1CC=C(c2c[nH]c3ccc(C(=O)c4nccs4)cc23)CC1`, the inhibition was -1.82% in test [1], -1.47% in test [2] and -1.62% in test [3].
Take `OC1(CNCc2ccccc2)CCN(CCc2c[nH]c3ccc(F)cc23)CC1`: the inhibition in test [1] turned out to be 4.9%; in test [2], 8.31%; in test [3] it was 5.83%.
The corresponding values for `CN(c1ccc(NC(=O)CCOc2ccccc2)cc1)C1CCN(Cc2cccc(O)c2)CC1` are 1.64%, -0.45% and -0.97%.
In the case of `COc1ccc(OC)c(C(O)C(C)NCc2cc(Cl)ccc2O)c1` (centres undefined), the inhibition came to 0.78% in test [1], 1.14% in test [2] and 1.94% in test [3].
The corresponding values for `O=C(/C=C/c1ccccc1Cl)NC1CCC(CN2C3CCC2CC(c2c[nH]c4ccccc24)C3)CC1` (centres undefined) are 2.84%, -0.31% and 5.5%.
The corresponding values for `CN(Cc1ccccc1)C1CCN(CCc2c[nH]c3ccc(F)cc23)CC1` are 6.41%, 5.56% and 7.12%.
Take `COc1ccc(C[C@@H](C)NC[C@H](O)c2cccc(Cl)c2)cc1F`: the inhibition in test [1] was 0.83% and 1.3%; in test [2], 3.32% and 5.02%; in test [3] it was 0.88% and 0.58%.
Consider `COC(=O)/C=C/c1ccc(CC(C)NCC(O)c2cccc(Cl)c2)cc1` (centres undefined), for which the figures for the inhibition in test [1], in test [2] and in test [3] were -0.32%, -0.19% and -0.96%, respectively.
The corresponding values for `COc1cc(C(=O)NC2CCC(CN3CCC(c4c[nH]c5ccccc45)CC3)CC2)cc(Cl)n1` (centres undefined) are 1.3%, -0.71% and 2.31%.
For the compound `Cc1nc(C)c(-c2ccc(Oc3ccc(OC(F)(F)F)cc3)cc2)c(OC(=O)N(CCNC(C)C)C(C)C)c1Br`, the inhibition in test [1] amounted to 5.43%; in test [2], 8.45%; in test [3] it was 5.04%.
The corresponding values for `C=C[C@H]1CN2CC[C@H]1C[C@@H]2[C@@H](O)c1ccnc2ccccc12` are -1.24%, 1.12% and 0.13%.
Regarding `NCc1ccc(-c2ccccc2CN(C(=O)Nc2ccccc2)C2CCN(Cc3ccccc3)CC2)cc1`, the inhibition in test [1] is 2.32%; in test [2], 1.83%; in test [3], -3.48%.
The corresponding values for `CC[C@H]1CN2CC[C@H]1C[C@H]2[C@H](O)c1cc(-c2ccccc2C)nc2ccc(OC)cc12` are 0.33%, 0.37% and -4.71%.
Take `CNCCCN(C)C(=O)Oc1c(Br)c(C)nc(C)c1-c1ccc(Oc2ccc(OC(F)(F)F)cc2)cc1`: the figures for the inhibition in test [1], in test [2] and in test [3] were -0.18%, -3.25% and -1.27%, respectively.
The corresponding values for `CC(C)CNCc1ccc(-c2cccc(CN(C(=O)CCC3CCCC3)C3CCN(Cc4ccccc4)CC3)c2)cc1` are 16.4%, 12.3% and 10.7%.
